Activity calls are given as the source filed them. How the source made its calls: active means hit-call score of the fitted dose curve at least 0.9, where 1 is the maximum; inactive means score below 0.9.
Assays:
[1] = read-out: Monokine induced gamma interferon (MIG), CXCL9 (gene 4283); experiment: BSK_hDFCGF_MIG: BioMAP Diversity Plus: hDFCGF Assay for Monokine induced gamma interferon (MIG) Biomarker Activity (AID 2283063); conditions: primary human foreskin fibroblasts; actives raise or lower the signal
Summary of the method: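 Endpoint derived by bidirectional fitting relative to DMSO; MIG quantified via ELISA in primary human foreskin fibroblasts harvested 24 h after dosing.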

[2] = read-out: Matrix Metallopeptidase 1 (MMP1), MMP1 (gene 4312); experiment: BSK_hDFCGF_MMP1: BioMAP Diversity Plus: hDFCGF Assay for Matrix Metallopeptidase 1 (MMP1) Biomarker Activity (AID 2283064); conditions: primary human foreskin fibroblasts; actives raise or lower the signal
Summary of the method: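 Human foreskin fibroblasts exposed to chemical for 24 h; MMP1 detected by ELISA, with DMSO as baseline for bidirectional fitting.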

[3] = read-out: Vascular cell adhesion molecule 1 (VCAM1), VCAM1 (gene 7412); experiment: BSK_hDFCGF_VCAM1: BioMAP Diversity Plus: hDFCGF Assay for Vascular cell adhesion molecule 1 (VCAM1) Biomarker Activity (AID 2283065); conditions: primary human foreskin fibroblasts; actives raise or lower the signal;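 on AC50: VCAM-1 protein level quantified by ELISA after 24 h chemical exposure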
Summary of the method: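 Measured after 24 h chemical treatment of primary human skin fibroblasts, VCAM-1 was detected by ELISA and concentration-response analysed in both directions versus DMSO vehicle.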

[4] = read-out: Plasminogen activator inhibitor-1 (PAI1), SERPINE1 (gene 5054); experiment: BSK_hDFCGF_PAI1: BioMAP Diversity Plus: hDFCGF Assay for Plasminogen activator inhibitor-1 (PAI1) Biomarker Activity (AID 2283066); conditions: primary human foreskin fibroblasts; actives raise or lower the signal
Summary of the method: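 PAI-1 levels in human dermal foreskin fibroblasts were quantified by ELISA 24 h after dosing, with gain or loss analysed against DMSO. Overt cytotoxicity was checked by sulforhodamine B total-protein staining in parallel cultures.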

[5] = read-out: Intercellular Adhesion Molecule 1 (ICAM1), ICAM1 (gene 3383); experiment: BSK_KF3CT_ICAM1: BioMAP Diversity Plus: KF3CT Assay for Intercellular Adhesion Molecule 1 (ICAM1) Biomarker Activity (AID 2283067); conditions: primary human keratinocytes with fibroblasts; actives raise or lower the signal
Summary of the method: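 Bidirectional curve fitting against a DMSO baseline was applied to ICAM-1 ELISA signal from primary human skin co-cultures harvested 24 h after treatment, with SRB staining of parallel wells for overt cytotoxicity.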

[6] = read-out: Interferon-gamma inducible Protein 10 (IP10), CXCL10 (gene 3627); experiment: BSK_KF3CT_IP10: BioMAP Diversity Plus: KF3CT Assay for Interferon-gamma inducible Protein 10 (IP10) Biomarker Activity (AID 2283068); conditions: primary human keratinocytes with fibroblasts; actives raise or lower the signal
Summary of the method: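 In a primary skin co-culture of keratinocytes and fibroblasts, IP-10 is quantified by ELISA at 24 h after dosing. SRB staining of parallel wells monitors overt toxicity. Curves are fitted both directions against DMSO.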

[7] = BSK_KF3CT_SRB: Viability Assessment in the BioMAP Diversity Plus: KF3CT Assay (AID 2283069); conditions: primary human keratinocytes with fibroblasts;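 further: read 24 h after compound addition; fitted for both signal gain and loss against DMSO baseline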
Summary of the method: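 Overt cytotoxicity is assessed as total protein by sulforhodamine B staining in parallel human skin co-cultures at 24 h after dosing. DMSO serves as negative control and baseline.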

[8] = read-out: Interleukin-1 alpha (IL1a), IL1A (gene 3552); experiment: BSK_KF3CT_IL1a: BioMAP Diversity Plus: KF3CT Assay for Interleukin-1 alpha (IL1a) Biomarker Activity (AID 2283070); conditions: primary human keratinocytes with fibroblasts; actives raise or lower the signal
Summary of the method: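 Readout is IL-1a level by ELISA, compared bidirectionally with DMSO as baseline. Cells: human keratinocytes co-cultured with foreskin fibroblasts, harvested 24 h post-dose.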

[9] = read-out: TIMP metallopeptidase inhibitor 2 (TIMP2), TIMP2 (gene 7077); experiment: BSK_KF3CT_TIMP2: BioMAP Diversity Plus: KF3CT Assay for TIMP metallopeptidase inhibitor 2 (TIMP2) Biomarker Activity (AID 2283071); conditions: primary human keratinocytes with fibroblasts; actives raise or lower the signal
Summary of the method: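 TIMP-2 measured by ELISA at 24 h in human keratinocyte/fibroblast primary co-cultures exposed to chemicals. Both increases and decreases were fitted against DMSO. Parallel cultures were stained with SRB for total protein as an overt-cytotoxicity check.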

[10] = read-out: Transforming growth factor beta 1 (TGFb1), TGFB1 (gene 7040); experiment: BSK_KF3CT_TGFb1: BioMAP Diversity Plus: KF3CT Assay for Transforming growth factor beta 1 (TGFb1) Biomarker Activity (AID 2283072); conditions: primary human keratinocytes with fibroblasts; actives raise or lower the signal
Summary of the method: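 ELISA quantifies TGF-b1 at 24 h post-dose in a primary human skin co-culture of keratinocytes and fibroblasts, with gain or loss judged against DMSO. Parallel SRB total-protein staining flags overt cytotoxicity.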

Measured: AC50

C[C@]12CC[C@@H]3c4ccc(O)cc4CC[C@H]3[C@@H]1CCC2=O
inactive: [1] | [2] | [3] | [4] | [5] | [6] | [7] | [8] | [9] | [10]

CCCOC(=O)c1cc(O)c(O)c(O)c1
inactive: [2] | [3] | [4] | [5] | [6] | [7] | [8]
active: [1] 10.8 µM | [9] 1.49 µM | [10] 1.53 µM

OC12N=C(c3ccccc3)SC1Cc1cc(Cl)ccc12 (stereo not drawn)
inactive: [1] | [2] | [3] | [4] | [5] | [6] | [7] | [8] | [9] | [10]

CCCCOC(=O)c1ccc(O)cc1
inactive: [1] | [2] | [3] | [4] | [5] | [6] | [7] | [8] | [9] | [10]

O=C1c2ccccc2C(=O)N1CCc1noc(-c2ccc(CN3CCCCCC3)s2)n1
inactive: [1] | [2] | [3] | [4] | [5] | [6] | [7] | [8] | [9] | [10]

O=C=NCCCCCCN=C=O
inactive: [1] | [2] | [3] | [4] | [5] | [6] | [7] | [8] | [10]

COc1cc(C(=O)NC2CCN(C)CC2)ccc1Nc1ncc2c(n1)N(C1CCCC1)CC(F)(F)C(=O)N2C
active: [1] 6.25 µM | [2] 18.6 µM | [3] 2.79 µM | [4] 12.2 µM | [5] 18.6 µM | [6] 32.3 µM | [7] 30.8 µM | [8] 7.74 µM | [9] 28.9 µM | [10] 29.8 µM

CCCCCc1ccc(N)cc1
active: [6] 22 µM | [7] 24.4 µM | [9] 20.8 µM
inactive: [1] | [2] | [3] | [4] | [5] | [8] | [10]

O=c1ccc2ccccc2o1
inactive: [1] | [2] | [3] | [4] | [5] | [6] | [7] | [8] | [9] | [10]

CCOC(=O)O[C@H](C)OC(=O)c1ccc2c(c1)cc(C(=O)NC1CCN(C(C)C)CC1)n2Cc1cc(-c2ccc(Cl)s2)on1
active: [1] 6.08 µM | [2] 6.2 µM | [3] 3.74 µM | [4] 3.81 µM | [5] 9.05 µM | [6] 10.4 µM | [7] 6.24 µM | [8] 6.3 µM | [9] 7.43 µM | [10] 6.7 µM

CO[C@H]1/C=C/O[C@@]2(C)Oc3c(C)c(O)c4c(O)c(c(/C=N/N5CCN(C)CC5)c(O)c4c3C2=O)NC(=O)/C(C)=C\C=C\[C@H](C)[C@H](O)[C@@H](C)[C@@H](O)[C@@H](C)[C@H](OC(C)=O)[C@@H]1C
inactive: [1] | [3] | [4] | [5] | [6] | [7] | [8] | [9] | [10]

CCO[Si](CCCNC(N)=O)(OCC)OCC
inactive: [1] | [2] | [3] | [4] | [5] | [6] | [7] | [8] | [9] | [10]

Cc1ccc(C(C)C)cc1
inactive: [1] | [2] | [3] | [4] | [5] | [6] | [7] | [8] | [9] | [10]

O=C(Nc1ccc(Cl)cc1)Nc1ccc(Cl)c(Cl)c1
inactive: [5] | [6] | [7] | [8] | [9] | [10]
active: [1] 0.148 µM | [2] 0.242 µM | [3] 0.47 µM | [4] 0.7 µM

Cc1cc(F)ccc1-c1cc(N2CC[C@@H](O)[C@H]2CO)ncc1N(C)C(=O)C(C)(C)c1cc(C(F)(F)F)cc(C(F)(F)F)c1
active: [1] 15.8 µM | [2] 16.7 µM | [3] 12.6 µM | [4] 11.3 µM | [5] 26.3 µM | [6] 13.2 µM | [7] 13.5 µM | [8] 15 µM | [9] 12.4 µM | [10] 25.1 µM

O=c1c(-c2ccc(O)cc2)coc2cc(O)cc(O)c12
active: [2] 15.1 µM | [4] 20 µM
inactive: [1] | [3] | [5] | [6] | [7] | [8] | [9] | [10]

COc1cccc([C@H](O)C2CCN(CCc3ccc(F)cc3)CC2)c1OC
inactive: [1] | [2] | [3] | [4] | [5] | [6] | [7] | [8] | [9] | [10]

Cc1ncc(CO)c(CO)c1O
inactive: [1] | [2] | [3] | [4] | [5] | [6] | [7] | [8] | [9] | [10]

CC(=O)N1CCN(c2ccc(OC[C@H]3CO[C@](Cn4ccnc4)(c4ccc(Cl)cc4Cl)O3)cc2)CC1
active: [1] 36.9 µM | [2] 32.6 µM | [3] 35.5 µM | [4] 34.2 µM | [5] 30.9 µM | [6] 34.5 µM | [7] 26.6 µM | [8] 33.6 µM | [9] 31.5 µM | [10] 29.2 µM

Source: PubChem BioAssay (EPA / NIEHS)
